Test results as given in the supplement of paper PMC10849652.
Of roughly 8,800 targets only a part is listed; those with a hit were picked by preference. About 0.5% of all pairs of compound and target were hits.

Columns and labels:
Experiment in all cases: log2 fold change, soluble protein after heating vs DMSO (PISA); higher = thermal stabilisation; K562 lysate, 10 uM; active = over 0.2 and 3.5 SD of the protein, either way, in both replicates (recomputed)
vemurafenib = compound: CCCS(=O)(=O)Nc1ccc(F)c(C(=O)c2c[nH]c3ncc(-c4ccc(Cl)cc4)cc23)c1F [vemurafenib]
Method in brief: (§1)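 Soluble protein was defined as the supernatant remaining after 21,000xg for 90 min, following pooling of heated aliquots and adjustment to 0.5% NP-40 at 4°C. Before that, crude K562 extract at 1 mg/mL protein in PBS pH 7.4 with 1 mM MgCl2 was treated with 10 μM compound for 30 min and heated for 3 min across 48°C-58°C. Quantification used TMTpro 16plex LC-MS/MS with channel sums equalised, and values are log-two fold changes in thermal stability relative to solvent controls from duplicates.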

[1] = compound: CCCS(=O)(=O)Nc1ccc(F)c(C(=O)c2c[nH]c3ncc(Cl)cc23)c1F
Method in brief: as §1

barasertib = compound: CCN(CCCOc1ccc2c(Nc3cc(CC(=O)Nc4cccc(F)c4)[nH]n3)ncnc2c1)CCOP(=O)(O)O [barasertib]
Method in brief: as §1

[2] = compound: CC[C@@H]1C(=O)N(C)c2cnc(Nc3ccc(C(=O)NC4CCN(C)CC4)cc3OC)nc2N1C1CCCC1
Method in brief: as §1

volasertib = compound: CC[C@@H]1C(=O)N(C)c2cnc(Nc3ccc(C(=O)N[C@H]4CC[C@H](N5CCN(CC6CC6)CC5)CC4)cc3OC)nc2N1C(C)C [volasertib]
Method in brief: as §1

[3] = compound: CCn1c(C(=O)N(C2CC2)C2CC2)cc2c3c(ncn3C)c(Nc3cc(C)n(C)n3)nc21
Method in brief: as §1

[4] = compound: CCn1cc(-c2ccnc3[nH]c(-c4cccc(CN(C)C)c4)cc23)c(-c2ccc(NC(=O)N(C)C)cc2)n1
Method in brief: as §1

[5] = compound: CN1CCC(CNc2ccc3ncc(-c4cccc(OC(F)(F)F)c4)n3n2)CC1
Method in brief: as §1

saracatinib = compound: CN1CCN(CCOc2cc(OC3CCOCC3)c3c(Nc4c(Cl)ccc5c4OCO5)ncnc3c2)CC1 [saracatinib]
Method in brief: as §1

sotrastaurin = compound: CN1CCN(c2nc(C3=C(c4c[nH]c5ccccc45)C(=O)NC3=O)c3ccccc3n2)CC1 [sotrastaurin]
Method in brief: as §1

alvocidib = compound: CN1CC[C@H](c2c(O)cc(O)c3c(=O)cc(-c4ccccc4Cl)oc23)[C@H](O)C1 [alvocidib]
Method in brief: as §1

Tubastatin A = compound: CN1CCc2c(c3ccccc3n2Cc2ccc(C(=O)NO)cc2)C1 [Tubastatin A]
Method in brief: as §1

[6] = compound: CNC(=O)C1=CC=CC=C1NC2=NC(=NC=C2Cl)NC3=C(C=C(C=C3)N4CCOCC4)OC
Method in brief: as §1

defactinib = compound: CNC(=O)c1ccc(Nc2ncc(C(F)(F)F)c(NCc3nccnc3N(C)S(C)(=O)=O)n2)cc1 [defactinib]
Method in brief: as §1

[7] = compound: CNc1nc(-c2ccc3c(N)n[nH]c3c2)cc(N2C[C@@H](C(=O)NC3CCCCC3)CC[C@H]2C)n1
Method in brief: as §1

encorafenib = compound: COC(=O)N[C@@H](C)CNc1nccc(-c2cn(C(C)C)nc2-c2cc(Cl)cc(NS(C)(=O)=O)c2F)n1 [encorafenib]
Method in brief: as §1

[8] = compound: COC(=O)[C@H](CCSC)NC(=O)C1=C(C=C(C=C1)NC[C@H](CS)N)C2=CC=CC=C2
Method in brief: as §1

alisertib = compound: COc1cc(Nc2ncc3c(n2)-c2ccc(Cl)cc2C(c2c(F)cccc2OC)=NC3)ccc1C(=O)O [alisertib]
Method in brief: as §1

[9] = compound: COc1cc2nc(-c3cc(F)ccc3O)nc(N[C@@H]3CNC[C@H]3C(C)(C)O)c2cc1OC
Method in brief: as §1

gefitinib = compound: COc1cc2ncnc(Nc3ccc(F)c(Cl)c3)c2cc1OCCCN1CCOCC1 [gefitinib]
Method in brief: as §1

Measured: log2 fold change

SPG11 (UniProt Q96JI7)
inactive: vemurafenib 0.084 | [1] -0.011 | barasertib 0.006 | [2] -0.042 | volasertib -0.037 | [3] -0.05 | [4] 0.06 | [5] -0.13 | saracatinib 0.077 | sotrastaurin 0.007 | alvocidib 0.161 | Tubastatin A -0.129 | [6] -0.058 | defactinib -0.015 | [7] -0.003 | encorafenib 0.049 | [8] 0.088 | alisertib -0.041 | [9] 0.07 | gefitinib -0.024

SHC1 isoform 6 (UniProt P29353)
Chain of UniProt P29353 (P29353 whole entry, looked up): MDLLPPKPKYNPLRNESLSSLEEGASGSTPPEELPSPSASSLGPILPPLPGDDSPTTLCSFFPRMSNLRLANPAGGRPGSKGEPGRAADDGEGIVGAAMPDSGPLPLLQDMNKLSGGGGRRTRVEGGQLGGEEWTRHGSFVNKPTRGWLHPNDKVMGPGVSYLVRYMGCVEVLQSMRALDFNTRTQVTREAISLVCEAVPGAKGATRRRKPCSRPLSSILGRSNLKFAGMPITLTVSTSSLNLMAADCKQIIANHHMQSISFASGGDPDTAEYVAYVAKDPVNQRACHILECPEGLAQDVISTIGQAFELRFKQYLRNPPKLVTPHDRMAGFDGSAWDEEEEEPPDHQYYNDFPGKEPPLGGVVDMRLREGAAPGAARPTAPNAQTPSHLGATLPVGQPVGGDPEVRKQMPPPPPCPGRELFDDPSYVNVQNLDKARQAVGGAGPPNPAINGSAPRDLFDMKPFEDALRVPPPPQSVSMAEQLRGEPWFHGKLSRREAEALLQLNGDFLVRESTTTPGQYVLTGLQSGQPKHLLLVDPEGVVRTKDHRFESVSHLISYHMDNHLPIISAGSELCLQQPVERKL
active: [4] 0.635
inactive: vemurafenib 0.028 | [1] 0.003 | barasertib 0.008 | [2] -0.027 | volasertib 0.01 | [3] -0.035 | [5] -0.163 | saracatinib -0.007 | sotrastaurin 0.017 | alvocidib 0.186 | Tubastatin A 0.035 | [6] 0.001 | defactinib -0.031 | [7] 0.086 | encorafenib 0.15 | [8] -0.078 | alisertib -0.008 | [9] -0.014 | gefitinib -0.035

SSBP3 (UniProt Q9BWW4)
Chain of UniProt Q9BWW4 (Q9BWW4 whole entry, looked up): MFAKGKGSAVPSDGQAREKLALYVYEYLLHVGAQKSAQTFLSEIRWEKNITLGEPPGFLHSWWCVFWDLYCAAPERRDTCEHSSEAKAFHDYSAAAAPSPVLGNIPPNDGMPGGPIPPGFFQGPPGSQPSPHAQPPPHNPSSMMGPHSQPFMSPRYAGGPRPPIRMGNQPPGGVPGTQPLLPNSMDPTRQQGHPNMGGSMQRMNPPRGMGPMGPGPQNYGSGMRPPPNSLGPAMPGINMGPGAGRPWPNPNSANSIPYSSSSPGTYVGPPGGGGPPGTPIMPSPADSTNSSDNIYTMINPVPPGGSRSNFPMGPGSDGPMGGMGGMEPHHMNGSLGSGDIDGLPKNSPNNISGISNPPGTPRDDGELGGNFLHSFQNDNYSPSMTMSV
inactive: vemurafenib -0.02 | [1] -0.033 | barasertib -0.049 | [2] -0.001 | volasertib 0.008 | [3] 0.038 | [4] -0.03 | [5] -0.083 | saracatinib 0.068 | sotrastaurin -0.005 | alvocidib 0.028 | Tubastatin A 0.074 | [6] 0 | defactinib 0.072 | [7] 0.008 | encorafenib 0.032 | [8] 0.02 | alisertib 0.018 | [9] -0.016 | gefitinib -0.054

SFR1 isoform 2 (UniProt Q86XK3)
Chain of UniProt Q86XK3 (Q86XK3 whole entry, looked up): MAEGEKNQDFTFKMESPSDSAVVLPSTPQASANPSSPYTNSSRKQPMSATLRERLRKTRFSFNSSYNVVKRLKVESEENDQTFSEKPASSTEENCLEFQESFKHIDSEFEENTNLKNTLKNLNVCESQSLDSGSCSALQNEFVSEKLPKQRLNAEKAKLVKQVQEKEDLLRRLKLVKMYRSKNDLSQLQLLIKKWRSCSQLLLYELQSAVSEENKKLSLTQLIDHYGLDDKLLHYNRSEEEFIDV
inactive: vemurafenib -0.031 | [1] -0.037 | barasertib 0.024 | [2] 0.028 | volasertib 0.022 | [3] 0.013 | [4] -0.087 | [5] -0.119 | saracatinib -0.04 | sotrastaurin 0.085 | alvocidib -0.014 | Tubastatin A -0.003 | [6] -0.009 | defactinib -0.155 | [7] -0.005 | encorafenib 0.014 | [8] -0.007 | alisertib 0.004 | [9] -0.007 | gefitinib -0.03

SLC26A6 (UniProt Q9BXS9)
Chain of UniProt Q9BXS9 (Q9BXS9 whole entry, looked up): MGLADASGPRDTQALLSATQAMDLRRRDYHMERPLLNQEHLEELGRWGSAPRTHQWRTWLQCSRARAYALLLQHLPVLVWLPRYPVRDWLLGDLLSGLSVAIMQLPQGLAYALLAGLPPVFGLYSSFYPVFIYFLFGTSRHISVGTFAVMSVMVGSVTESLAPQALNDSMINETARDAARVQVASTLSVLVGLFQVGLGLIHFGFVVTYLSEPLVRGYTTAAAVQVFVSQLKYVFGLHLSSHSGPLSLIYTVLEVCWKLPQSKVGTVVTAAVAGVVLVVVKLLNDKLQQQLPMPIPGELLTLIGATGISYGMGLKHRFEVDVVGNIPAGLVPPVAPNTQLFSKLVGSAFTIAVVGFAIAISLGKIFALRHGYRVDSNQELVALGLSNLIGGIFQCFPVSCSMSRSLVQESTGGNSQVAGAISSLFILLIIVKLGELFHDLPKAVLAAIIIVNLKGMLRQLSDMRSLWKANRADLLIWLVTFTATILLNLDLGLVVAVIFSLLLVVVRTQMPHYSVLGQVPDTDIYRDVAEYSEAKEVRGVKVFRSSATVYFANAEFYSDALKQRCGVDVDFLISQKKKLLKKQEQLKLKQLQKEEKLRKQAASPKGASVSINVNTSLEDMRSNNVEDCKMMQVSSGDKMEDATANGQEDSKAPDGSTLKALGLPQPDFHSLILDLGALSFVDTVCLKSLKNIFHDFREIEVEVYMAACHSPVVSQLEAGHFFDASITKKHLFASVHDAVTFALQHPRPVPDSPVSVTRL
inactive: vemurafenib 0.106 | [1] 0.086 | [2] 0.055 | volasertib 0.008 | [3] 0.017 | [4] -0.095 | [5] 0.036 | saracatinib -0.126 | sotrastaurin 0.005 | alvocidib -0.095 | Tubastatin A -0.05 | [6] -0.004 | defactinib 0.055 | [7] 0.086 | encorafenib -0.016 | [8] -0.111 | alisertib 0.06 | [9] -0.056 | gefitinib -0.022
active: barasertib 0.421

STK24 (UniProt B4DR80)
inactive: vemurafenib 0.009 | [1] 0.005 | barasertib 0 | [2] -0.03 | volasertib -0.017 | [3] 0.005 | [4] 0.02 | [5] -0.007 | saracatinib 0.005 | sotrastaurin 0.046 | alvocidib -0.029 | Tubastatin A 0.02 | [6] -0.022 | defactinib 0.11 | [7] -0.008 | encorafenib -0.012 | [8] -0.039 | alisertib -0.037 | [9] 0.078 | gefitinib -0.052

SH3BP5L (UniProt Q7L8J4)
Chain of UniProt Q7L8J4 (Q7L8J4 whole entry, looked up): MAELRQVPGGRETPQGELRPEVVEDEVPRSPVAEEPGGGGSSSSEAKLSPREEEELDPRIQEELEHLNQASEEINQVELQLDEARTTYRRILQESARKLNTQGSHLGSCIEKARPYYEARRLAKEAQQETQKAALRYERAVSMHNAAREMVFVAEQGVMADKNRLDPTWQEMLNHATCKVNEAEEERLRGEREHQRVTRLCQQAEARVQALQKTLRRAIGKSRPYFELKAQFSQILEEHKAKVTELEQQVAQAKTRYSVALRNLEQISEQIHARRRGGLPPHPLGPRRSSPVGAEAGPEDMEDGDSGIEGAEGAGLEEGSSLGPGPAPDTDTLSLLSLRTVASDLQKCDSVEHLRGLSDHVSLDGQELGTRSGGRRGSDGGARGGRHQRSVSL
inactive: vemurafenib 0.078 | [1] 0.02 | barasertib -0.029 | [2] 0.011 | volasertib 0.013 | [3] -0.011 | [4] -0.014 | [5] 0.072 | saracatinib 0.05 | sotrastaurin 0 | alvocidib -0.003 | Tubastatin A -0.012 | [6] 0.036 | defactinib -0.003 | [7] -0.015 | encorafenib 0.058 | [8] -0.047 | alisertib 0.021 | [9] 0.015 | gefitinib 0.001

STARD3 isoform 3 (UniProt Q14849)
Chain of UniProt Q14849 (Q14849 whole entry, looked up): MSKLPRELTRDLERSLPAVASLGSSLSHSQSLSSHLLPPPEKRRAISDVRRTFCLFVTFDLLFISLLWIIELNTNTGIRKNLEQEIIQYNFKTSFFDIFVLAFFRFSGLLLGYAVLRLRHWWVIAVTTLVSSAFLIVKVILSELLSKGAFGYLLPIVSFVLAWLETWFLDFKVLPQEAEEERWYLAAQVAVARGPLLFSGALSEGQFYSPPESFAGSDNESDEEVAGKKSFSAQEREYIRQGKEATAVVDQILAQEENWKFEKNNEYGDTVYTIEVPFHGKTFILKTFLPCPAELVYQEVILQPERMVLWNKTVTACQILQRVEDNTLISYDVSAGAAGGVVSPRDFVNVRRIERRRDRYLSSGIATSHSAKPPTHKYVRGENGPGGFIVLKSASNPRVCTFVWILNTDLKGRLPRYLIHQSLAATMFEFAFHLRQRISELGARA
inactive: vemurafenib 0.029 | [1] 0.054 | barasertib 0.051 | [2] 0.289 | volasertib 0.18 | [3] -0.031 | [4] -0.122 | [5] 0.02 | saracatinib -0.091 | sotrastaurin -0.016 | alvocidib -0.037 | Tubastatin A 0.079 | [6] 0.004 | defactinib -0.019 | [7] 0.068 | encorafenib -0.029 | [8] 0.055 | alisertib -0.007 | [9] -0.059 | gefitinib 0.081

TANK (UniProt Q92844)
Chain of UniProt Q92844 (Q92844 whole entry, looked up): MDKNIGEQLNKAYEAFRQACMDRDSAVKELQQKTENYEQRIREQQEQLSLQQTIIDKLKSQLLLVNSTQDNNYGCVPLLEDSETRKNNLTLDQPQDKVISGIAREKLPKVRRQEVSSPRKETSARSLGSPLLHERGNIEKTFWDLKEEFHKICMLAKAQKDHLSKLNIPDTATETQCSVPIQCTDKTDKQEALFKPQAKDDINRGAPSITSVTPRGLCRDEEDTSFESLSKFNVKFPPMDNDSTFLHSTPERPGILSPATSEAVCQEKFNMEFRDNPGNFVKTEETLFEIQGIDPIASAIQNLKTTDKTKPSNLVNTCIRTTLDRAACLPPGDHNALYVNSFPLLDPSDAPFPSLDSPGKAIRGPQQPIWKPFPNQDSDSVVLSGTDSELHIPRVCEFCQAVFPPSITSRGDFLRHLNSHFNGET
active: [8] -0.309
inactive: vemurafenib 0.023 | [1] 0.004 | barasertib 0.007 | [2] -0.026 | volasertib -0.02 | [3] 0.004 | [4] 0.18 | [5] -0.054 | saracatinib 0.01 | sotrastaurin 0 | alvocidib 0.066 | Tubastatin A -0.043 | [6] 0.25 | defactinib 0.044 | [7] 0.068 | encorafenib -0.006 | alisertib -0.006 | [9] -0.024 | gefitinib -0.047

SLC25A32 (UniProt Q9H2D1)
Chain of UniProt Q9H2D1 (Q9H2D1 whole entry, looked up): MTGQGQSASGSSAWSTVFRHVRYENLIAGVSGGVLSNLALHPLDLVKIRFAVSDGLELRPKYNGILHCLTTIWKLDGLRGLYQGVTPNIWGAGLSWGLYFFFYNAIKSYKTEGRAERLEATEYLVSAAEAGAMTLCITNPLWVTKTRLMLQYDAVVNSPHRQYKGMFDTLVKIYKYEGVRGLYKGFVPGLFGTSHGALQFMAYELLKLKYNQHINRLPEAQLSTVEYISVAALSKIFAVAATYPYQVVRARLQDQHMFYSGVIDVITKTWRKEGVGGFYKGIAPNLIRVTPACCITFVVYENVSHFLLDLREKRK
inactive: vemurafenib 0.053 | [1] 0.01 | barasertib -0.012 | [2] -0.013 | volasertib 0.002 | [3] -0.045 | [4] -0.129 | [5] 0.054 | saracatinib 0.029 | sotrastaurin 0.007 | alvocidib -0.05 | Tubastatin A 0.037 | [6] -0.01 | defactinib 0.03 | [7] 0.052 | encorafenib 0.04 | [8] 0.01 | alisertib 0.036 | [9] 0.001 | gefitinib -0.033

SNRPD2 (UniProt P62316)
Chain of UniProt P62316 (P62316 whole entry, looked up): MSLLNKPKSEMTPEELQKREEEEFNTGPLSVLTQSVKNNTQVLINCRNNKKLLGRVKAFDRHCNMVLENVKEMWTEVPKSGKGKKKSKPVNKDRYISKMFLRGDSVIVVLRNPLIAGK
inactive: vemurafenib -0.008 | [1] -0.019 | barasertib 0.001 | [2] 0.058 | volasertib 0.033 | [3] 0.018 | [4] -0.083 | [5] 0.051 | saracatinib -0.021 | sotrastaurin 0.011 | alvocidib -0.054 | Tubastatin A 0.027 | [6] -0.003 | defactinib -0.019 | [7] 0.021 | encorafenib 0.005 | [8] -0.027 | alisertib 0.014 | [9] 0.029 | gefitinib -0.02

TARBP2 (UniProt Q15633)
Chain of UniProt Q15633 (Q15633 whole entry, looked up): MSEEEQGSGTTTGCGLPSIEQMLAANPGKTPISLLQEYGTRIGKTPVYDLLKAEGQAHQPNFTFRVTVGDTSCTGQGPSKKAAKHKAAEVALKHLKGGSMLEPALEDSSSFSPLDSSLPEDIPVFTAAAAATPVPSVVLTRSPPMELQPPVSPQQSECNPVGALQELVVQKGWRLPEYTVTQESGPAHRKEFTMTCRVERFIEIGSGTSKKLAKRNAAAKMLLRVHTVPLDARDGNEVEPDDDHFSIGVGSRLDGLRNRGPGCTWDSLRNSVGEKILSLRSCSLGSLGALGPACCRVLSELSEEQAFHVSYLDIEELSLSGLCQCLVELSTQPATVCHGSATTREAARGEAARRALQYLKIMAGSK
inactive: vemurafenib -0.035 | [1] 0.092 | barasertib 0.093 | [2] -0.145 | volasertib -0.034 | [3] -0.016 | [4] -0.02 | [5] -0.093 | saracatinib 0.035 | sotrastaurin -0.006 | alvocidib 0.016 | Tubastatin A -0.147 | [6] 0.038 | defactinib 0.017 | [7] -0.026 | encorafenib 0.037 | [8] 0.072 | alisertib -0.039 | [9] 0.008 | gefitinib -0.01

SF3B6 (UniProt Q9Y3B4)
Chain of UniProt Q9Y3B4 (Q9Y3B4 whole entry, looked up): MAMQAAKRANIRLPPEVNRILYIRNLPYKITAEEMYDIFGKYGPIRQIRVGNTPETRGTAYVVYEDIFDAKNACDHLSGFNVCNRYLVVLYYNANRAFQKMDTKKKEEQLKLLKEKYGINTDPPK
inactive: vemurafenib -0.006 | [1] -0.003 | barasertib -0.026 | [2] 0.027 | volasertib 0.014 | [3] -0.003 | [4] 0.061 | [5] -0.013 | saracatinib 0.028 | sotrastaurin 0.018 | alvocidib 0.05 | Tubastatin A -0.037 | [6] 0.016 | defactinib 0.017 | [7] 0.071 | encorafenib 0.014 | [8] -0.003 | alisertib -0.011 | [9] -0.027 | gefitinib -0.172

SPC25 (UniProt Q9HBM1)
Chain of UniProt Q9HBM1 (Q9HBM1 whole entry, looked up): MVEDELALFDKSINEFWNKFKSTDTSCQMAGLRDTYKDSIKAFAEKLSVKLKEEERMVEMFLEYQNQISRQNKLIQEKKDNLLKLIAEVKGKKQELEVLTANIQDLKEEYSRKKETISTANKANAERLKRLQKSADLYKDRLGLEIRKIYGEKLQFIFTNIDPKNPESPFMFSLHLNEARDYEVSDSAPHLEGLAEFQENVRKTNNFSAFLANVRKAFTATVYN
inactive: vemurafenib 0.011 | [1] -0.008 | barasertib 0.036 | [2] 0.006 | volasertib -0.019 | [3] 0.012 | [4] -0.083 | [5] -0.004 | saracatinib 0.013 | sotrastaurin -0.013 | alvocidib -0.015 | Tubastatin A 0.009 | [6] 0.024 | defactinib -0.017 | [7] -0.014 | encorafenib 0.034 | [8] 0.014 | alisertib -0.008 | [9] -0.043 | gefitinib -0.011

SPR (UniProt P35270)
Chain of UniProt P35270 (P35270 whole entry, looked up): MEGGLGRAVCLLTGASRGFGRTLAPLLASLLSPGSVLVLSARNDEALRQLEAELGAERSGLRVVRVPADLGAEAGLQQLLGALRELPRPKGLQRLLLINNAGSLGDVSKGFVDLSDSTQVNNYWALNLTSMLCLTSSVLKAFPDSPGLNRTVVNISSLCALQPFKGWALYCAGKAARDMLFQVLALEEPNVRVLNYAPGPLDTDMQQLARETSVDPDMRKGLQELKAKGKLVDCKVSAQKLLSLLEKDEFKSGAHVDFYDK
inactive: vemurafenib 0.01 | [1] 0.026 | barasertib -0.013 | [2] -0.014 | volasertib -0.003 | [3] -0.024 | [4] 0.158 | [5] -0.028 | saracatinib 0.093 | sotrastaurin -0.047 | alvocidib 0.164 | Tubastatin A -0.1 | [6] 0.071 | defactinib 0.019 | [7] 0.01 | encorafenib -0.097 | [8] 0.22 | alisertib 0.163 | [9] -0.017 | gefitinib -0.013

SSNA1 (UniProt O43805)
Chain of UniProt O43805 (O43805 whole entry, looked up): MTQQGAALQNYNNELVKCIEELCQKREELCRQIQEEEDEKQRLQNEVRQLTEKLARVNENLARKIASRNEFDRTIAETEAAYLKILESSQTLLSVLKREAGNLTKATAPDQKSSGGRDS
inactive: vemurafenib -0.067 | [1] -0.022 | barasertib 0.134 | [2] 0.075 | volasertib 0.027 | [3] 0.016 | [4] -0.005 | [5] -0.002 | saracatinib 0.013 | sotrastaurin 0.004 | alvocidib 0.016 | Tubastatin A 0.038 | [6] 0.043 | defactinib -0.036 | [7] 0.109 | encorafenib 0.023 | [8] -0.115 | alisertib 0.027 | [9] -0.014 | gefitinib 0.013
